From PubChem BioAssay AID1347420 (Sanford-Burnham Center for Chemical Genomics, 2020) come the findings set out here.

Out of some 1,300 compounds screened, about 980 (75%) were called active. Another 4% or so got no clear call; they are omitted. This is one part of the list. Values without a mark were called inactive.

The target in the assay is Sulfhydryl oxidase 1 (Homo sapiens) (UniProt O00391). The experiment in a line: QSOX1 enzyme inhibitors, primary screen, biochemical, HyperBlu H2O2 luminescence, HTS (AID 1347420). Also: values above 100% were filed as inconclusive. The settings on record: recombinant QSOX1, HyperBlu H2O2 luminescence; at 12.5 µM; hits give high values; active = any value above zero.
Chain of Sulfhydryl oxidase 1 (Homo sapiens) (O00391 whole entry, looked up): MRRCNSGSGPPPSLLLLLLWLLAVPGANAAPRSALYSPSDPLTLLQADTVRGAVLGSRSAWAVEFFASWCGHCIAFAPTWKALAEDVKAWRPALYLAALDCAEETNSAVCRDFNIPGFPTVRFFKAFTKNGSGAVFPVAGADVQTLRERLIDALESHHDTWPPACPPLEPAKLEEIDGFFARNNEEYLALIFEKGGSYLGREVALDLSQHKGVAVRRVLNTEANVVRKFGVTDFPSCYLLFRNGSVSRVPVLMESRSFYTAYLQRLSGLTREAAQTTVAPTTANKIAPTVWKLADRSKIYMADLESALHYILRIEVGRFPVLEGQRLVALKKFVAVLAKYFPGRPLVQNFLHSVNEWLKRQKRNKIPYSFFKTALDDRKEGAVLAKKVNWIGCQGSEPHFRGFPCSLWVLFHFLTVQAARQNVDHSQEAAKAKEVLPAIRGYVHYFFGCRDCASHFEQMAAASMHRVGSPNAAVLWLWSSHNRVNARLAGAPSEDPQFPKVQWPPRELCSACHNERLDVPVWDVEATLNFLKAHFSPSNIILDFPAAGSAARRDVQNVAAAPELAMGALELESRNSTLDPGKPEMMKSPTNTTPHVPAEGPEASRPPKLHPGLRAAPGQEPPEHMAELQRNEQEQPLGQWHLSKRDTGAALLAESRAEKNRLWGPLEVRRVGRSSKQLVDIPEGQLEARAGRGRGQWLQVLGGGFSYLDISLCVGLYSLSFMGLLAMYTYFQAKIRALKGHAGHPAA
Turning to `CCCN(CC1CC1)c1nc(C)nc(Nc2c(Cl)cc(Cl)cc2Cl)c1Cl`, the inhibition is 3.7% (active).
Next, `NC(=O)c1cccc(N)c1`: 19% (active); `NC(=O)c1ccc2[nH]ccc2c1`: -15.5%.
The same measure for `CC(C)COCC(CN(Cc1ccccc1)c1ccccc1)N1CCCC1` (stereo not drawn): 40.1% (active); for `Nc1nc2c(cnn2CCc2ccccc2)c2nc(-c3ccco3)nn12`: 17% (active).
Next, `CCN1CCCC1CNC(=O)c1cc(S(=O)(=O)CC)c(N)cc1OC` (stereo not drawn): 3.7% (active); `CC(=O)NCCc1c[nH]c2ccc(O)cc12`: 92.2% (active).
For the compound `COc1cccc(-c2cc(=O)c3ccccc3o2)c1N`, the inhibition is 7.6% (active).
The same measure for `CC(C)(C)[C@]1(O)CCN2C[C@H]3c4ccccc4CCc4cccc(c43)[C@@H]2C1`: -3.5%.
The same measure for `O=C(c1ccccc1)c1ccc2n1CCC2C(=O)O` (stereo not drawn): 12.6% (active).
For the compound `CC(N)(Cc1ccc(O)cc1)C(=O)O` (stereo not drawn), the inhibition is 50.5% (active).
Turning to `CC1=C(C)C(=O)C(CCCCC#CCCCC#CCO)=C(C)C1=O`, the inhibition was 32.9% (active).
The same measure for `O=C(CCCCCN1CCN(c2ccccc2-c2ccccc2)CC1)NC1CCCc2ccccc21` (stereo not drawn): 22.8% (active); for `O=C(O)C1CCCN(CCC=C(c2ccccc2)c2ccccc2)C1` (stereo not drawn): 3.5% (active).
For `CC(C)(C(=O)O)c1ccc(C(O)CCCN2CCC(C(O)(c3ccccc3)c3ccccc3)CC2)cc1` (stereo not drawn), the inhibition was -4.1%.
Next, `Oc1cc2c(c(Cl)c1O)CCNCC2c1ccccc1` (stereo not drawn): 93.6% (active); `O=NN(CCCl)C(=O)NCCCl`: 10.3% (active).
In the case of `NC(N)=NCc1cccc(I)c1`, the inhibition is 0.4% (active).
Take `Brc1ccc([C@H]2CN3CCSC3=N2)cc1`: the inhibition is 18.2% (active).
Take `CCCN(CCC)C(=O)C(CCC(=O)O)NC(=O)c1ccccc1` (stereo not drawn): the inhibition was 12% (active).
Next, `CCCCc1oc2ccccc2c1C(=O)c1cc(I)c(OCCN(CC)CC)c(I)c1`: 18% (active); `CC(C)(Oc1ccc(C2CC2(Cl)Cl)cc1)C(=O)O` (stereo not drawn): -2.9%.
The same measure for `Nc1nc(OCC2CCCCC2)c2[nH]cnc2n1`: 11.1% (active).
Next, `CC(=O)N1CCN(c2ccc(OC[C@H]3CO[C@](Cn4ccnc4)(c4ccc(Cl)cc4Cl)O3)cc2)CC1`: 56.3% (active); `Cc1ccc(O)c(N=Nc2ccccc2)n1`: 30.2% (active).
With `CC(=O)O[C@H]1Cc2ccccc2N(C(N)=O)c2ccccc21`, the inhibition was -8.4%.
The same measure for `O=C(O)C1=CC(=C(c2ccc(O)c(C(=O)O)c2)c2ccc(O)c(C(=O)O)c2)C=CC1=O`: 42.3% (active); for `Cn1c(=O)[nH]c2ncn(C)c2c1=O`: -0.4%.
Next, `Cc1ccc(S(=O)(=O)/C=C/C#N)cc1`: 10.5% (active); `NC(N)=NCCCCN=C(N)N`: 7% (active).
Turning to `CCCn1c(=O)c(C)cn2nc(N)nc12`, the inhibition is 12.2% (active).
`CNCCC(Oc1ccc(C(F)(F)F)cc1)c1ccccc1` (stereo not drawn): the inhibition is -9.7%.
Next, `CC(C)NCC(O)COc1ccc(COCCOC(C)C)cc1` (stereo not drawn): -12.7%; `C/C(=C\c1ccc(C(=O)O)cc1)c1ccc2c(c1)C(C)(C)CCC2(C)C`: 5.8% (active).
The same measure for `Cc1nc(N=Nc2ccc(C(=O)O)cc2)c(COP(=O)(O)O)c(C=O)c1O`: 14.2% (active).
Next, `O=C(O)Cc1ccc(O)c(O)c1`: 52.8% (active); `COc1cc2nc(N3CCCN(C)CC3)nc(NC3CCN(Cc4ccccc4)CC3)c2cc1OC`: 5.4% (active); `CC(CN(C)C)CN1c2ccccc2CCc2ccccc21` (stereo not drawn): 29.4% (active).
`CN=c1nc(-c2ccccc2)n(-c2ccccc2)s1`: the inhibition was 25.4% (active).
Next, `CN=C(NC#N)NCCSCc1nc[nH]c1C`: 13.2% (active).
Next, `S=C(Nc1ccccc1)Nc1nccs1`: 35.5% (active).
With `CCC1C(=O)OCC1Cc1cncn1C` (stereo not drawn), the inhibition is -0.2%.
Next, `CC(C)(Sc1ccc(CCN(CCCCC2CCCCC2)C(=O)NC2CCCCC2)cc1)C(=O)O`: 3% (active).
`NC(=O)c1cc[n+](CC2=C(C(=O)O)N3C(=O)[C@@H](NC(=O)[C@@H](c4ccccc4)S(=O)(=O)[O-])[C@H]3SC2)cc1`: the inhibition is 14.6% (active).
Regarding `Cc1cccc(C#Cc2ccccc2)n1`, the inhibition was 15.5% (active).
Next, `CC(C)(C)c1ccc(S(=O)(=O)/C=C/C#N)cc1`: 3.4% (active).
`CCN(CC)CC(=O)Nc1c(C)cccc1C`: the inhibition was 6.5% (active).
Next, `Nc1ncnc2c1ncn2C1CCCC1`: 12.4% (active).
The same measure for `COC1(C2=NCCN2)COc2ccccc2O1` (stereo not drawn): 2.6% (active); for `NC12CC3CC(CC(C3)C1)C2`: 33.3% (active).
The same measure for `CCN(CC)CCOC(=O)C1(C2CCCCC2)CCCCC1`: 28.2% (active).
With `O=C(C1CCCCC1)N1CC(=O)N2CCc3ccccc3C2C1` (stereo not drawn), the inhibition is 8% (active).
Next, `O=c1[nH]c2ccccc2c2ccccc12`: 10.9% (active); `NC1CCN(O)C1=O` (stereo not drawn): 30% (active); `Clc1ccc(N2CCN(Cc3c[nH]c4ncccc34)CC2)cc1`: 12.6% (active).
Next, `CCn1cc(C(=O)O)c(=O)c2cc(F)c(N3CCNC(C)C3)c(F)c21` (stereo not drawn): 12.8% (active); `CCCCCCCC/C=C\CCCCCCCC(=O)NCc1ccc(O)c(OC)c1`: 8% (active).
Regarding `CC(=O)[C@H]1CC[C@H]2[C@@H]3CCC4=CC(=O)CC[C@]4(C)[C@H]3CC[C@]12C`, the inhibition is 12.3% (active).
Next, `NCCS`: 28.5% (active).
`CC1(C)NC(=O)N(c2ccc([N+](=O)[O-])c(C(F)(F)F)c2)C1=O`: the inhibition is -8.3%.
Consider `COc1ccc(Cc2nccc3cc(OC)c(OC)cc23)cc1OC`, for which the inhibition is -10.3%.
Next, `CC(C)Cc1ccc(C(C)C(=O)O)cc1` (stereo not drawn): -0.2%.
The same measure for `C[C@@H](O)[C@H]1C(=O)N2C(C(=O)O)=C(SCCN=CN)C[C@H]12`: 17.6% (active); for `COc1cc2c(cc1OC)C1CC(=O)C(CC(C)C)CN1CC2` (stereo not drawn): 6.3% (active); for `CCCn1c(=O)[nH]c(=O)c2[nH]cnc21`: 3.6% (active).
As for `NC1CCN(c2cccc(Cl)n2)CC1`, the inhibition is 4.2% (active).
Take `CN[C@H](CC(C)C)C(=O)N[C@H]1C(=O)N[C@@H](CC(N)=O)C(=O)N[C@H]2C(=O)N[C@H]3C(=O)N[C@H](C(=O)N[C@H](C(=O)O)c4cc(O)cc(O)c4-c4cc3ccc4O)[C@H](O)c3ccc(c(Cl)c3)Oc3cc2cc(c3O[C@@H]2O[C@H](CO)[C@@H](O)[C@H](O)[C@H]2O[C@H]2C[C@](C)(N)[C@H](O)[C@H](C)O2)Oc2ccc(cc2Cl)[C@H]1O`: the inhibition is -8.2%.
Next, `OC[C@H]1O[C@@H](n2cnc3c(NC4CCCCC4)ncnc32)[C@H](O)[C@@H]1O`: 19.1% (active); `O=C1c2ccccc2C(=O)c2c(NCCc3ccc(O)cc3)ccc(NCCc3ccc(O)cc3)c21`: 60.9% (active); `CN(Cc1cnc2nc(N)nc(N)c2n1)c1ccc(C(=O)N[C@@H](CCC(=O)O)C(=O)O)cc1`: 3.6% (active).
Consider `COC(=O)[C@H](NC(=O)c1cc(-c2ccccc2)nc2ccccc12)c1ccccc1`, for which the inhibition is 4.2% (active).
The same measure for `CCCCC/C=C\CC(O)/C=C/c1cccc(CC(O)CCCCO)n1` (stereo not drawn): -9.6%; for `CCN(CC)CCOC(=O)c1ccc(N)cc1`: -5.5%.
In the case of `CN1Cc2c(N)cccc2C(c2ccccc2)C1` (stereo not drawn), the inhibition was -2.6%.
Turning to `CC1=NS(=O)(=O)c2cc(Cl)ccc2N1`, the inhibition is 34.8% (active).
Next, `C=C(C)C1CC=C(C(=O)O)CC1` (stereo not drawn): -10.6%; `Nc1nc2c(ncn2[C@@H]2O[C@H](CO)[C@@H](O)[C@@H]2O)c(=O)[nH]1`: 7.5% (active); `Cn1ncc(S(=O)(=O)Cc2ccccc2)c(Br)c1=O`: 11.5% (active).
As to `CCCCCCCCCCC(C)(C)C(=O)Nc1c(OC)cc(OC)cc1OC`, the inhibition is 15.9% (active).
Take `CCNc1nc2c(ncn2[C@H]2C[C@H](O)[C@@H](CO)O2)c(=O)[nH]1`: the inhibition is -2.5%.
The same measure for `NC(=O)C(=O)O`: 11% (active); for `COc1ccccc1N1CCN(CCCCN2C(=O)c3ccccc3C2=O)CC1`: 2% (active); for `O=c1oc(Cl)c(Cl)c2ccccc12`: 15% (active).
Next, `O=C(O)c1cccnc1C(=O)O`: 5.1% (active).
Turning to `CCCN1C[C@H](CSC)C[C@@H]2c3cccc4[nH]cc(c34)C[C@H]21`, the inhibition was 31% (active).
Next, `CC(C)CC(NP(=O)(O)O[C@@H]1O[C@@H](C)[C@H](O)[C@@H](O)[C@H]1O)C(=O)NC(Cc1c[nH]c2ccccc12)C(=O)O` (stereo partly drawn): 59.4% (active).
Take `Nc1nc(N)c2nc(-c3ccccc3)c(N)nc2n1`: the inhibition is -11.2%.
The same measure for `CNc1ncnc2c1ncn2[C@@H]1O[C@H](CO)[C@H](O)C1O` (stereo partly drawn): 12% (active); for `CC(=O)NNC(=O)N1Cc2ccccc2Oc2ccc(Cl)cc21`: 17.2% (active).
With `NCCS(=O)O`, the inhibition is 4.2% (active).
Next, `CCOC(=O)N1CCC(=C2c3ccc(Cl)cc3CCc3cccnc32)CC1`: 13.2% (active).
As for `C[C@@H](CN1CCC(Cc2ccccc2)CC1)[C@@H](O)c1ccc(O)cc1`, the inhibition is 3.7% (active).
Next, `CCCCNc1ccc(C(=O)OCCN(C)C)cc1`: 9.2% (active); `CNC[C@H](O)c1ccc(O)c(O)c1`: 53.5% (active).
With `Cc1cc(Cn2cnc3c2C[C@@H](C(=O)O)N(C(=O)C(c2ccccc2)c2ccccc2)C3)ccc1N`, the inhibition is 29.8% (active).
For the compound `CC(C)NC[C@H](O)COc1cccc2[nH]ccc12`, the inhibition is 12.2% (active).
Turning to `Cc1ccc(C(=O)Nc2ccc(S(=O)(=O)[O-])c3c2C(S(=O)(=O)[O-])=[C+]C(S(=O)(=O)O)=[C+]3)cc1NC(=O)c1cccc(NC(=O)Nc2cccc(C(=O)Nc3cc(C(=O)Nc4ccc(S(=O)(=O)[O-])c5c4C(S(=O)(=O)[O-])=[C+]C(S(=O)(=O)O)=[C+]5)ccc3C)c2)c1`, the inhibition is 17.8% (active).
For the compound `Nc1ncnc2c1nc(Sc1ccc(Cl)cc1)n2C1OC2COP(=O)(O)O[C@@H]2[C@@H]1O` (stereo partly drawn), the inhibition is 7.4% (active).
Next, `Nc1c2c(nc3ccccc13)CCCC2O` (stereo not drawn): 4% (active).
As to `N#Cc1cc([N+](=O)[O-])c2sc(C(N)=O)[n+]([O-])c2c1`, the inhibition was 25.4% (active).
For `CCOC(=O)C12CC1/C(=N/O)c1ccccc1O2` (stereo not drawn), the inhibition is 11.7% (active).
As for `Nc1ccc(S(=O)(=O)Nc2ccnn2-c2ccccc2)cc1`, the inhibition is 27.9% (active).
Next, `CCCc1c(-c2ccc(O)cc2)nn(-c2ccc(O)cc2)c1-c1ccc(O)cc1`: 68.4% (active).
